In the library only some 4% were active in any assay of this set; here they are far more common.
KKLEB tox: reduces viability of KKLEB cystic fibrosis airway cells. KKLEB CF airway cells viability, ATPlite luminescence, overnight; hits give low values; cells stimulated with P. aeruginosa culture filtrate. activity change (cytotoxicity), % at 5 µM. actives 0.36% (n = 360,000). AID 602141;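 active means corrected activity change at or below -50% at 5 µM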
TWEAK-Fn14 inh: inhibitors of TWEAK-Fn14 interaction signaling. inhibition, % at 10 µM. actives 2% (n = 360,000). AID 1159606. TWEAK-stimulated Fn14 reporter cells, luciferase luminescence, 8 h; in the data active means inhibition above about 50%
TROY NFkB inh: blocks TROY-dependent signaling in reporter cells. Q293 LMP1-TROYcd NF-kB luciferase reporter, 4 h. inhibition, % at 10 µM. actives 0.98% (n = 360,000);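 active means compounds whose plate-normalised and pattern-corrected inhibition of the luciferase reporter signal at the single screening dose is 50% or more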
CF NFkB block: cystic fibrosis NF-kB activation inhibition. KKLEB NF-kB-GFP reporter, PAF-induced, GFP fluorescence overnight. inhibition, % at 5 µM. actives 0.86% (n = 360,000);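 active means at least 50% inhibition at 5 µM, scaled per plate between neutral and stimulator controls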;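 further: PAF is a Pseudomonas aeruginosa culture filtrate used as stimulus; plate controls were PAF-stimulated DMSO wells for no effect and unstimulated DMSO wells for full effect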
HIF-2a block: inhibitors of HIF-2a | 786-0 RCC cells HIF-2a reporter, luciferase luminescence, overnight | inhibition, % at 18.8 µM | actives 0.72% (n = 360,000) | AID 624352;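 active means inhibition of the luminescence signal of 40% or more relative to plate controls, in a single-dose primary screen at 18.75 µM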
Peg3 promoter: inhibitors of Peg3 promoter. HeLa PEG-Prom luciferase reporter, luminescence, overnight. actives 1.7% (n = 360,000). inhibition, % at 20 µM;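 active means inhibition of at least 50% at 20 µM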
* hit, by the source's call; · = not tested or not shown.

SMILES	KKLEB tox	TWEAK-Fn14 inh	TROY NFkB inh	CF NFkB block	HIF-2a block	Peg3 promoter
COC(=O)c1ccc(N2C(c3cc(OC)cc(OC)c3)=Cc3ccc(-c4ccc(C(N)=O)cc4)cc3C2CC(=O)C2CC2)cc1 (configuration not stated)	·	-7	-9	·	13	·
O=C1OC(/C(=C\Nc2ccc(F)cc2F)[N+](=O)[O-])c2ccccc21 (configuration not stated)	-9	51*	0	10	-4	18
COc1ccc(S(=O)(=O)NC(C)C(=O)Nc2ccc3c(c2)OCCO3)cc1OC (configuration not stated)	6	75*	8	10	4	-1
CC(C)(O)C#Cc1ccc(N2C(c3ccsc3)=Cc3ccc(F)cc3C2c2c[nH]c3ccc(C#N)cc23)cc1 (configuration not stated)	·	-14	-11	·	-31	·
NCC(c1ccc(Cl)cc1Cl)c1c[nH]c2ccccc12 (configuration not stated)	-16	-15	9	21	7	96*
CCN(CC)S(=O)(=O)c1ccc(NC(=O)c2ccccc2N(C)S(C)(=O)=O)cc1	-32	-7	9	2	3	11
CC(C)NC1CCC(Nc2ccnc3cc(Cl)ccc23)CC1 (configuration not stated)	2	5	-23	-9	-30	12
Cc1ccccc1C(=O)Nc1ccc(-c2nc3ccc(C(=O)c4ccccc4)cc3[nH]2)cc1	-2	70*	·	-11	-13	-21
CC1=C(C(=O)N2CCCCCC2)CC(CC(=O)NCc2ccco2)C(=O)N1Cc1ccccc1 (configuration not stated)	3	13	17	-3	2	4
Cc1ccc(S(=O)(=O)CC(CN2CCOCC2)N2CCOCC2)cc1 (configuration not stated)	13	11	-3	-11	9	6
CC1(C(=O)Nc2cccc3ccccc23)CCN1C(=O)Cc1ccccc1Cl (configuration not stated)	-12	13	-17	25	19	24
CC(C)N1CCc2c(sc(NC(=O)c3nc4ccccc4s3)c2C(N)=O)C1	-14	20	28	-18	-70	-39
Cc1cccc(C)c1OCC(=O)Nn1c(C)nc2ccccc2c1=O	4	78*	·	15	22	0
Cc1nc(SCC(=O)N2CCN(c3ccccc3)CC2)c2oc3ccccc3c2n1	-3	52*	24	7	36	56*
O=c1c2ccccc2nc(/C=C/c2cccc([N+](=O)[O-])c2)n1CCO	-4	4	3	-14	5	2
Cc1ccc(S(=O)(=O)N2[C@@H](c3ccc(Cl)cc3)C(C(=O)O)=CC[C@H]2c2ccc(Cl)c(Cl)c2)cc1	23	26	63*	2	11	5
O=C(NC(=S)Nc1ccccc1N1CCCCC1)c1ccco1	-5	27	-13	-12	-6	28
CCCCn1nnnc1C1(C)CCC(=O)N1C1CC1 (configuration not stated)	·	7	7	·	2	·
CCC(=O)Nc1nnc(C)s1	12	58*	·	-6	0	8
CCc1nc2c(OCc3ccccc3C(=O)OC)cccn2c1N(C)C(=O)CC(C)C	-1	0	-7	4	4	27
Cn1cccc1C(=O)OCC(=O)Nc1ccc2c(c1)OCCO2	-9	71*	9	0	-20	-40
COc1ccc2nc3cc(Cl)ccc3c(Nc3ccc(O)c(CN4CCN(C)CC4)c3)c2c1	-5	-112	-85	-60	-49	95*
COc1cccc(-c2nc(NCC3CCCO3)c3ccccc3n2)c1O (configuration not stated)	-6	35	-36	-53	-2	15
CC1CCC/C(=C(\C#N)c2nc(-c3cc4ccccc4oc3=O)cs2)C1 (configuration not stated)	-17	64*	66*	3	-104	-259
CCc1ccc2c(c1)C1(C(=O)N2)N2CCCC2C(C(=O)c2ccc3ccccc3c2)C12C(=O)Nc1ccccc12 (configuration not stated)	-24	38	-16	2	-145	104*
SMILES	KKLEB tox	TWEAK-Fn14 inh	TROY NFkB inh	CF NFkB block	HIF-2a block	Peg3 promoter
CC(C)(C)OC(=O)N1CC2(CCCCC2)CC1Cc1ccc(C(F)(F)F)cc1 (configuration not stated)	12	4	-10	-53	3	-6
O=c1c2ccccc2nnn1CSc1ccccc1F	-26	41	-21	26	-117	-129
Cc1ccc(/C=C/C(=O)c2ccccc(=O)c2O)c(C)c1	1	87*	73*	-29	36	-78
O=[N+]([O-])c1ccc(N=Nc2c(Cl)cc(O)cc2Cl)cc1	-70*	87*	27	56*	-196	72*
CCN(CCNCC(O)COc1ccccc1C(C)C)c1cccc(C)c1 (configuration not stated)	-5	-3	3	20	7	93*
NS(=O)(=O)c1ccc(N=Nc2ccc(O)c3ncccc23)cc1	6	31	19	-11	-1	56*
C#CCOCCOCCOCCNc1nc(N2CCN(C(=O)CCCCCCCCCCNC(=O)Cn3cc(CCCCCN)nn3)CC2)nc(N2CCN(C(=O)CCCCCCCCCCNC(=O)[C@@H](CCSC)n3cc(CCO)nn3)CC2)n1	5	-24	-21	-10	-11	77*
Cc1ccc(O)c(C(=O)c2cnn(C(=O)c3cccc(S(=O)(=O)N(C)C)c3)c2)c1	0	63*	40	46	18	-3
CC(C)C(Cl)=NOC(=O)Nc1ccc(S(N)(=O)=O)cc1	-7	56*	-17	41	23	88*
CC(C)COC(=O)c1ccc2c(c1O)C(=O)c1ccccc1C2=O	-6	71*	29	-2	-175	-225
O=C1C=C(c2ccc(Cl)nc2)C[C@@H](c2ccc3c(c2)OCO3)C1	-6	-29	-26	14	-31	-7
CCc1cccc(CC)c1-n1c(SCC(=O)N2CCCc3ccccc32)nc(O)cc1=O	6	15	-8	-47	8	-9
CN[C@H]1CC[C@@H](c2ccc(Cl)c(Cl)c2)c2ccccc21	·	-23	·	8	-27	95*
O=C(Nc1ccc(-c2nc3ccccc3o2)cc1)c1cc(-n2cnnc2)ccc1Cl	3	76*	36	6	-192	-102
